From the supplement of paper PMC11732987, “Enantioselective OTUD7B fragment discovery through chemoproteomics screening and high-throughput optimisation” (Communications Chemistry, 2025)

Legend:
Experiment in all cases: log2 ratio of Biotin-Ahx-Ub-VS probe labelling (fragment/DMSO); higher = less target engagement (more negative = stronger competition), active = hit call of the paper (q ≤ 0.05, log2 ratio ≤ -1)
Settings in all cases: compound concentration: 200 uM; treatment time: 3 h
USP34 = USP34 (UniProt Q70CQ2)
In short: (§1)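 Labelling with Biotin-Ahx-Ub-VS (0.5 µM final, 1 h) followed a 3 h triplicate treatment of HEK293T lysate (495 µg per sample, Tris/CHAPS/IGEPAL buffer with protease inhibitors) with fragment at 200 µM or vehicle. Labelled DUBs were NeutrAvidin-enriched, digested with LysC and trypsin, and run by diaPASEF LC-MS/MS. The values, average log2 fragment/vehicle ratios by unpaired t-test, come from global-median-normalised Spectronaut label-free quantities. Proteins with ≥2 unique peptides were used.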

USP36 = biological target: T1, USP36 (UniProt Q9P275)
T1 sequence (whole entry): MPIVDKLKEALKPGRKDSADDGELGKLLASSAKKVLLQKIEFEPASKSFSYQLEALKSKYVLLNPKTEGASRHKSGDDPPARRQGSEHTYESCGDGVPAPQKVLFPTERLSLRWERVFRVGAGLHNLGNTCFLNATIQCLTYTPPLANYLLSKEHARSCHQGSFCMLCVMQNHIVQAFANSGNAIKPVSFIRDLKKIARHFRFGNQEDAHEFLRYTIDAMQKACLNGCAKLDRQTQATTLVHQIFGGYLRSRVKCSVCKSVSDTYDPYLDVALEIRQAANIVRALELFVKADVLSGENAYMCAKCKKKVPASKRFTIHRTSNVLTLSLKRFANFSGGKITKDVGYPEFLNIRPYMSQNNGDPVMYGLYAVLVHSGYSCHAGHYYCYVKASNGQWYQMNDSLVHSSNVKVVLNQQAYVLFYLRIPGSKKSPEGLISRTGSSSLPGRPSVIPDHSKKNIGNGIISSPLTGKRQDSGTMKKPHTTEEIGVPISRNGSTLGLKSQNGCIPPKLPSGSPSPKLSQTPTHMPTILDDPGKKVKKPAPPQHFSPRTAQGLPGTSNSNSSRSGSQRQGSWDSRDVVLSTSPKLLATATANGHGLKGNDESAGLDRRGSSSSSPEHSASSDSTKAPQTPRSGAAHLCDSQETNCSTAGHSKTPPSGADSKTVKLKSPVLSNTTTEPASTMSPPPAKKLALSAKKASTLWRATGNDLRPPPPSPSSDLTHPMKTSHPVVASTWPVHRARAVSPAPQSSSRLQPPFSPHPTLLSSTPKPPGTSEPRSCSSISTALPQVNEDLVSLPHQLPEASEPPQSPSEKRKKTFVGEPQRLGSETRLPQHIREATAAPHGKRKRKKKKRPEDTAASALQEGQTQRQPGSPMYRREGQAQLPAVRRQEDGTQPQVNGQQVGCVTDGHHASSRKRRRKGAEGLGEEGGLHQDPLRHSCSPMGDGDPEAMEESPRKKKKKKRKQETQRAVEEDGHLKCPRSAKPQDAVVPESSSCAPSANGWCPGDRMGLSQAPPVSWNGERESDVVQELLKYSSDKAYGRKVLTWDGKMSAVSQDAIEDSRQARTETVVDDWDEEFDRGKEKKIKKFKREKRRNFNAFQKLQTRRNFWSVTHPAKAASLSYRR
In short: as §1

USP38 = biological target: T2, USP38 (UniProt Q8NB14)
T2 sequence (whole entry): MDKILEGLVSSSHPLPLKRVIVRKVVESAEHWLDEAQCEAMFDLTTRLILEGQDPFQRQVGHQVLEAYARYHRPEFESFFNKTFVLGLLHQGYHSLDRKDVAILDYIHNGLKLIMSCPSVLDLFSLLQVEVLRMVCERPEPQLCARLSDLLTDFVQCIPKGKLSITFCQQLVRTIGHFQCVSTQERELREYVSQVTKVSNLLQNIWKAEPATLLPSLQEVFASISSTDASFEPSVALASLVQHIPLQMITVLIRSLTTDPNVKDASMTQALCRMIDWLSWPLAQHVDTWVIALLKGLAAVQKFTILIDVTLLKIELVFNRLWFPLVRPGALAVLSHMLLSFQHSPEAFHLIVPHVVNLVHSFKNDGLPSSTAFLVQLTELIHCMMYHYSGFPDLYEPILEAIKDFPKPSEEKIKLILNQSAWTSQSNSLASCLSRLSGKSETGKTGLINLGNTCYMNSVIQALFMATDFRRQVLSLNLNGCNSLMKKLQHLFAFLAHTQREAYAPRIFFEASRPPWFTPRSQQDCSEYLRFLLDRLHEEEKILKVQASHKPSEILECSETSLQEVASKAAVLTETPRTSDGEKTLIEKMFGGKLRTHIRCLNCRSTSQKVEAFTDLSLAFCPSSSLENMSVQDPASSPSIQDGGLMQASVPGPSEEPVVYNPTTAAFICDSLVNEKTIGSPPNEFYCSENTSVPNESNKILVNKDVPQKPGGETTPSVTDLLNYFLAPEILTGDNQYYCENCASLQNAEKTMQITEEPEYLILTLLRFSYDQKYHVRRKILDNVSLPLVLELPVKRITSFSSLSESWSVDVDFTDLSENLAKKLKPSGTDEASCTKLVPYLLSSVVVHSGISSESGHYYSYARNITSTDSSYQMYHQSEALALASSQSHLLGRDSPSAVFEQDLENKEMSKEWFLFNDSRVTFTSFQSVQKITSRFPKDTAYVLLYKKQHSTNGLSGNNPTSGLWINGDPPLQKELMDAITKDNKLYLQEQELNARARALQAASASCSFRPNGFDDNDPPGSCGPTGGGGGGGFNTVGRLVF
In short: as §1

USP39 = biological target: T3, USP39 (UniProt Q53GS9)
T3 sequence (whole entry): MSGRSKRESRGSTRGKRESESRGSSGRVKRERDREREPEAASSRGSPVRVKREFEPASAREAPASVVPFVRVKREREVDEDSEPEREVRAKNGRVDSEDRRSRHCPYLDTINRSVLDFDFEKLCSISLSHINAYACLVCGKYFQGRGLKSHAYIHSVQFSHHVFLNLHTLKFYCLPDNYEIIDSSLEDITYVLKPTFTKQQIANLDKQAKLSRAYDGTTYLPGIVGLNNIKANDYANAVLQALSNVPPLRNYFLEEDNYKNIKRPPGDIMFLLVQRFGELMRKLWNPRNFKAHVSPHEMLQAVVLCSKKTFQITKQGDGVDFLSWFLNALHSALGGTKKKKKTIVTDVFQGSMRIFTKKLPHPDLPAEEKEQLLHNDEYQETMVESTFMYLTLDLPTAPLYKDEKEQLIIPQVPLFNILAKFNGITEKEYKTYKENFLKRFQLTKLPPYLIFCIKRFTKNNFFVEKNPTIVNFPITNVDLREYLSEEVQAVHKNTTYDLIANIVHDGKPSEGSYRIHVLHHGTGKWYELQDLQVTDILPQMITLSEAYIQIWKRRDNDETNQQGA
In short: as §1

USP4 = biological target: T4, USP4 (UniProt Q13107)
T4 sequence (whole entry): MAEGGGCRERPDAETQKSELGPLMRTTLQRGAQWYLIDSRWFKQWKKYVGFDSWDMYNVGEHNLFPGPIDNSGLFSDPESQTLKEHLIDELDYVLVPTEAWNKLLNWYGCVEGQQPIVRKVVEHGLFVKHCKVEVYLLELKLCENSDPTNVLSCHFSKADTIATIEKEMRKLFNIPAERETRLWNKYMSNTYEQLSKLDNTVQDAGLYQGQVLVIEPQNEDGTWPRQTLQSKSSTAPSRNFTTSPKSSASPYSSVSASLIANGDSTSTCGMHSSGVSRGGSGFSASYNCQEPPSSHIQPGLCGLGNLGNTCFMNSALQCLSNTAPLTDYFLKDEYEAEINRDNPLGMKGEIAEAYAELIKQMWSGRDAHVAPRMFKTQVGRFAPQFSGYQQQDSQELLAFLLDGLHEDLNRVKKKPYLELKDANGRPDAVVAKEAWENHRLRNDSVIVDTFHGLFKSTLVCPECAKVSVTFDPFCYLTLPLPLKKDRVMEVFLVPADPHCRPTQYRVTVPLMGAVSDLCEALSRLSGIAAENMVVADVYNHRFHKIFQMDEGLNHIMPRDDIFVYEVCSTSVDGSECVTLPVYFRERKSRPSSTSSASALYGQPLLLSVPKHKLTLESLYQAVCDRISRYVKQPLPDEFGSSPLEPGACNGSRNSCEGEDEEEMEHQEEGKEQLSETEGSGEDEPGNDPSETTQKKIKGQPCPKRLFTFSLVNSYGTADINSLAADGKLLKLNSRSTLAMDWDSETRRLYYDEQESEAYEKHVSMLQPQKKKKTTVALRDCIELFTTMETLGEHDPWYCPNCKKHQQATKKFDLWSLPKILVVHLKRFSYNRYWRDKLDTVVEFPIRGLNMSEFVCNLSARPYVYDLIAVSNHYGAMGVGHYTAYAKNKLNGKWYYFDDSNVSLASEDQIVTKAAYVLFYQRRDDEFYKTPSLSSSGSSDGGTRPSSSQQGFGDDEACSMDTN
In short: as §1

Measured: log2 ratio of Biotin-Ahx-Ub-VS probe labelling

Sequence of USP34 (Q70CQ2 whole entry, the tested form may be a part): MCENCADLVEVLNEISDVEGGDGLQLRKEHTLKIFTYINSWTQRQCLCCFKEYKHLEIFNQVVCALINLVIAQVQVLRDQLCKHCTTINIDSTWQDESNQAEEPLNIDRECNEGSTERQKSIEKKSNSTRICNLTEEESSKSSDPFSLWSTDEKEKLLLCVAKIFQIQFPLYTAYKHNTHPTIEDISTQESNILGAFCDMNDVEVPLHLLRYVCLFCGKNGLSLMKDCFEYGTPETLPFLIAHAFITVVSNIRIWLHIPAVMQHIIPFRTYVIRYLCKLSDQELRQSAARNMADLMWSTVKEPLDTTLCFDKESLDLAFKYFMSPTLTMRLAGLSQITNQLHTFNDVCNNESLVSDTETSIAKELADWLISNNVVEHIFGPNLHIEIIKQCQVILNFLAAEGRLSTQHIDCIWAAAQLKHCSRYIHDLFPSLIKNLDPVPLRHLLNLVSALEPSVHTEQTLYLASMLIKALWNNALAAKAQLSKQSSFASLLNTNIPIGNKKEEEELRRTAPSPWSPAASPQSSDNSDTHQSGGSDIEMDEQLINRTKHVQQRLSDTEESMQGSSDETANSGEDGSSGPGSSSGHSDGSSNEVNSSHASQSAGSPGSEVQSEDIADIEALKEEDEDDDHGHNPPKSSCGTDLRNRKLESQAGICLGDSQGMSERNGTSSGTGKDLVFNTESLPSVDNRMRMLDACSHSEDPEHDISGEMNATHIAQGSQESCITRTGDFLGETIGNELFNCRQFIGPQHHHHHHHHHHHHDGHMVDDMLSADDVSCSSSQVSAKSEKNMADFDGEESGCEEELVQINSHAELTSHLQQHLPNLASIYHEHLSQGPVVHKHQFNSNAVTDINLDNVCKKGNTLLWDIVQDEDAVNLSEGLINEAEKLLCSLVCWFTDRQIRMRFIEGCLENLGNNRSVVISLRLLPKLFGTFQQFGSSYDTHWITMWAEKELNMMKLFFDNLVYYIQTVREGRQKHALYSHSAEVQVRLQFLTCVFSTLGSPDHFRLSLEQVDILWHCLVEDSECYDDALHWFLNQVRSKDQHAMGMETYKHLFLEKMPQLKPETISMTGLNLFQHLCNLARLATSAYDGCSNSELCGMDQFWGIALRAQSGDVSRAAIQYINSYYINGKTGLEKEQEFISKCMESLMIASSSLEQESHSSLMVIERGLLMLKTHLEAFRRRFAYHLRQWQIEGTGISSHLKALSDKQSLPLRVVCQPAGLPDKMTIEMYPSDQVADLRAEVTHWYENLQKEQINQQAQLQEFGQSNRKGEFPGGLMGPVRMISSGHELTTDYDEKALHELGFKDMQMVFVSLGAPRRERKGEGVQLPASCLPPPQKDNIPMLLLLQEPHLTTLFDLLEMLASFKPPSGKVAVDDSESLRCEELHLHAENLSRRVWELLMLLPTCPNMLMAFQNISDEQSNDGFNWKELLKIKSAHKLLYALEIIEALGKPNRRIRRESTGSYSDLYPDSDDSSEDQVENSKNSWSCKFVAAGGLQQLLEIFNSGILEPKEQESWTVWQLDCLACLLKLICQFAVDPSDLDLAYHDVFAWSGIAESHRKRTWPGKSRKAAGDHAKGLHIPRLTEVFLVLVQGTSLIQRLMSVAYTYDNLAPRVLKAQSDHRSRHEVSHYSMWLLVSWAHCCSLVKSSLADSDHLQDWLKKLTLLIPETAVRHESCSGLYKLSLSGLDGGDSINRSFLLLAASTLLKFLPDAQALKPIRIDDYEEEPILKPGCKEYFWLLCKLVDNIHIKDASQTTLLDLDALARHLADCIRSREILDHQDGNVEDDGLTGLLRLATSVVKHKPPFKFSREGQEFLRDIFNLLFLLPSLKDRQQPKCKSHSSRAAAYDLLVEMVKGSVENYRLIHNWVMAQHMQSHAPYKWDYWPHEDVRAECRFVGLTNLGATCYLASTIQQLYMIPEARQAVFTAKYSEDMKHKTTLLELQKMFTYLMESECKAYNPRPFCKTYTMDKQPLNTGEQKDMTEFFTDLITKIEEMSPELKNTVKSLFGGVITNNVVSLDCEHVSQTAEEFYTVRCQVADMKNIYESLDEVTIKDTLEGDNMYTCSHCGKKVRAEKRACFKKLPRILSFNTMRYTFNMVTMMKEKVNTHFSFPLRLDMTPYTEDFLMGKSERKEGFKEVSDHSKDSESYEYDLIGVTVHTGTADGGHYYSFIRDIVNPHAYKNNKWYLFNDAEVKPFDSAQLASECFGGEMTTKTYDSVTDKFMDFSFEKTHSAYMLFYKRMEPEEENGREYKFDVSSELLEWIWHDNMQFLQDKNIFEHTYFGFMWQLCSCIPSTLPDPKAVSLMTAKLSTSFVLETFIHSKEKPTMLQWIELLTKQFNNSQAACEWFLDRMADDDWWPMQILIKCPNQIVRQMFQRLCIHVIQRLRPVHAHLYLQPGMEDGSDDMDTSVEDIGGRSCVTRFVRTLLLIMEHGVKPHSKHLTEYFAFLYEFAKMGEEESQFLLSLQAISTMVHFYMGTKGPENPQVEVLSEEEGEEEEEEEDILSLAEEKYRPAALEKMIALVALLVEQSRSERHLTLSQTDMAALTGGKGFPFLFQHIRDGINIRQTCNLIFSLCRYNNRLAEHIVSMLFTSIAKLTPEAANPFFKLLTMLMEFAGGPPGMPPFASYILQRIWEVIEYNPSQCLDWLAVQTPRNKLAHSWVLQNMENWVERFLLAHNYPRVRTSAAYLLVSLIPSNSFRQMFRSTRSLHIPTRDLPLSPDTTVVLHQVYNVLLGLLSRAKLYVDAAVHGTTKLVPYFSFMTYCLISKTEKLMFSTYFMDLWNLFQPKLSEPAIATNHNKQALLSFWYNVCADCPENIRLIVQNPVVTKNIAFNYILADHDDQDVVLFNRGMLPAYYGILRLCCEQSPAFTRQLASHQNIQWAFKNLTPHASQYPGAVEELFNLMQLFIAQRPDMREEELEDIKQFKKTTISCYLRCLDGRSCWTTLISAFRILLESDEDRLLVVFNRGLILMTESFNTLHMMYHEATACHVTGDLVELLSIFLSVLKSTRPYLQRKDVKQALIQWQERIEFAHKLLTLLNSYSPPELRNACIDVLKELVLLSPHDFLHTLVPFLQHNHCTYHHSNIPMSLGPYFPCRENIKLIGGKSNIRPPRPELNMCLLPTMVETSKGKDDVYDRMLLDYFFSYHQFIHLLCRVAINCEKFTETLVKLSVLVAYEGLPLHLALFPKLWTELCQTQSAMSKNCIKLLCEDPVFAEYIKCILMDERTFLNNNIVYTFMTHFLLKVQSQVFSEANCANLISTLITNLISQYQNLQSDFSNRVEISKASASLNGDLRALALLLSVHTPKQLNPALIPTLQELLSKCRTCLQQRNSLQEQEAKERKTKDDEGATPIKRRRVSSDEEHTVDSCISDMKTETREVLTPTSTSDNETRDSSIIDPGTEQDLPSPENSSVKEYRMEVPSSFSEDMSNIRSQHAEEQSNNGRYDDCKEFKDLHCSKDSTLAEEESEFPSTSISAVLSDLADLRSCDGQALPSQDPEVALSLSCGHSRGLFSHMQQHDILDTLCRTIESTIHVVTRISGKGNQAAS

Cc1cccc(N2CCC(NC(=O)CCl)C2=O)c1 (stereo not given)
inactive: USP34 0.0479 | USP36 -0.0247 | USP38 -0.169 | USP39 -0.32 | USP4 -0.134
